Screening data from PubChem.
TDP1 cell noCPT: qHTS for Inhibitors of human tyrosyl-DNA phosphodiesterase 1 (TDP1): qHTS in cells in absence of CPT | DT40 Tdp1-/- hTDP1 cells, no CPT, ATP luminescence, 48 h | Potency, µM (series often up to 46.2 µM), inactives show top-dose activity change, negative = growth inhibition, actives largely listed as inhibitors | 420,000 compounds, 15% hits | AID 686978, 2013; also: potency is read from the fitted curve at half-maximal effect; nearly all actives have a fitted effect of over 55% in size
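Chicken DT40 Tdp1-/- cells complemented with human TDP1, screened without camptothecin (DMSO vehicle only), 400 cells/well. Compounds pin-transferred, cells incubated at 37 °C for at least 48 hr. Growth read as ATP-dependent luminescence (CellTiter-Glo, 30 min at RT).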
TDP1 cell CPT: growth inhibition of DT40 Tdp1-/-;hTDP1 cells with camptothecin (screen for TDP1 inhibitors); chicken DT40 Tdp1-/-;hTDP1 cells + 20 nM CPT, ATP luminescence, 48 h; Potency, µM (doses to about 46.2 µM), for inactives: top-dose activity change, negative = growth inhibition, most hits filed as inhibitors; 420,000 compounds, 12% hits; also: potency is read from the fitted curve at half-maximal effect; nearly all actives have a fitted effect of over 55% in size
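Cell growth measured by CellTiter-Glo luminescence after a minimum 48 h, 37 C compound exposure with 20 nM CPT in Tdp1-knockout DT40 cells stably expressing hTDP1, seeded 400/well; qHTS titration format.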
uPA surface inh: inhibitors of cell surface uPA generation. cell surface uPA generation assay, qHTS. Potency, µM (titrated, usually from 38.3 µM), for the others: top-dose activity change, negative = inhibition, actives largely listed as inhibitors. 330,000 compounds, 0.31% hits; active = well fitted inhibition curve with a large enough effect; inconclusive = small, poorly fitted or top-dose-only effect; inactive = no such curve, though single readings can be large or run the other way; tested in mouse RAW 264.7 cells; also: potency is read from the fitted curve at half-maximal effect; nearly all actives have a fitted effect of over 55% in size
HT1080-NT tox: kills 2HG-producing HT-1080-NT fibrosarcoma cells; HT-1080-NT fibrosarcoma viability, CellTiter-Glo ATP luminescence, 48 h; Potency, µM (top dose mostly 46.1 µM), for the others: at the top dose activity, negative = less viability, hits mostly cytotoxic; 360,000 compounds, 1.6% hits; AID 686970;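 also: NT is the 2HG producing partner of a matched IDH1 knockdown line; potency is read from the fitted curve at half-maximal effect; 0% = DMSO-treated cells and -100% = media-only wells without cells; nearly all actives have a fitted effect of over 55% in size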
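A 48-hour cytotoxicity screen used HT-1080-NT cells plated 2 hours before compound delivery. ATP-based CellTiter-Glo luminescence measured viability, normalized to DMSO and no-cell controls.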
HT1080 IDH1KD tx: kills HT-1080 cells with IDH1 knockdown; HT-1080 IDH1 knockdown viability, ATP luminescence, 48 h; Potency, µM (series often up to 46.1 µM), for inactives: at the top dose activity, negative = toxicity, actives largely listed as cytotoxic; 360,000 compounds, 2% hits;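 also: potency is read from the fitted curve at half-maximal effect; 0% = DMSO wells and -100% = cell-free medium wells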
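Viability of IDH1-knockdown HT-1080 fibrosarcoma cells was assessed by CellTiter-Glo after 48 h at 37 °C with titrated compound; concentration-effect curves were classified by fit quality and response size.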
IL1B secr inh: inflammasome signaling inhibition, IL-1 beta readout. THP-1 LPS/ATP IL-1B secretion, AlphaLISA, 16 h; stronger effect = lower value. activity change, % at 57.5 µM. 360,000 compounds, 4.7% hits; in the data active = activity change below about -50%; inconclusive = mostly about -30% to -49%
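THP-1 cells pretreated 1 hr with compounds (up to 57.5 uM final), then stimulated with LPS (250 ng/mL final) plus ATP (1.25 mM final); secreted IL-1B measured by AlphaLISA after 16 hr, decreased signal indicating inhibition.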
Starred values were filed as active, the others as inactive; ? = inconclusive; · = no result shown; [ ] = dose if it differs, or a comment. Compounds with a hit are over-represented: about 19% of the library has one in this group of screens. Unless noted, calls follow the shape of the dose curve; as a rule, active = well fitted curve in the direction sought with a large enough effect; inconclusive = small, poorly fitted or top-dose-only effect, or another doubt; inactive = no such curve, though single readings can be large; an effect the other way counts as inactive or inconclusive. Unless noted, % is scaled to controls: 0 for no effect and ±100 for the full control effect.

SMILES | TDP1 cell noCPT | TDP1 cell CPT | uPA surface inh | HT1080-NT tox | HT1080 IDH1KD tx | IL1B secr inh
COc1ccccc1-c1nnc(NC(=O)c2ccc(S(=O)(=O)N3CCOCC3)cc2)o1 | ? | ? | -8% | -5% | -4% | 9
Cc1ccc(-c2nnc(OCc3nc4ccccc4n3C)c3ccccc23)cc1 | -20% | ? | 2% | 9% | 0% | 13
O=c1cc(N2CCCCC2)c(-c2ccccc2)nn1Cc1ccc(Cl)cc1 | ? | ? | 8% | 3% | 13% | -27
COc1cc(CNC(C)C23CC4CC(CC(C4)C2)C3)cc(OC)c1OC (configuration not stated) | ? | ? | -10% | -17% | -9% | -20
CC(C)CC(C(=O)NCC1CCN(Cc2ccc(F)cc2)CC1)N1Cc2ccccc2C1=O (configuration not stated) | 21µM* | 23µM* | · | · | · | ·
CCOc1ccccc1CN1CCNC(=O)C1CC(=O)NC1CCCCCCC1 (configuration not stated) | ? | 29µM* | -1% | -2% | -1% | -22
Cc1ccc(S(=O)(=O)N2CCc3ccccc3C2CN2C(=O)c3ccccc3C2=O)cc1 (configuration not stated) | 11µM* | 22µM* | 4% | -10% | -2% | 0
CN(c1cccc(NC(=O)CN(c2ccc(C34CC5CC(CC(C5)C3)C4)cc2)S(C)(=O)=O)c1)S(C)(=O)=O | 21µM* | 18µM* | ? | ? | 20µM* | -5
O=c1cc(N2CCCCC2)c(-c2ccccc2)nn1Cc1c(Cl)cccc1Cl | 16µM* | ? | 10% | 18µM* | 16µM* | -67*
COc1ccc(NS(=O)CCCc2ccccc2)cc1 (configuration not stated) | -1% | -23% | · | 0% | -25% | 36
COCC(=O)N1CCC(Oc2ccc(C(=O)NC(C)c3nc(C)sc3C)cc2)CC1 (configuration not stated) | 8% | 0% | 6% | 8% | 13% | 3
Cc1ccc(C)c(S(=O)(=O)Nc2cc3c4c(c2)CCC(=O)N4CCC3)c1 | ? | ? | 0% | -29% | -19% | 42
COc1ccc(S(=O)(=O)N2CN3CCN(C3)C2)cc1OC | ? | ? | -12% | 9% | 5% | 26
CNC(=O)C1CCN(S(=O)(=O)c2c(C)noc2/C=C/c2ccc(C)cc2)CC1 | ? | ? | 9% | -2% | 3% | 2
COc1ccc(C(=O)c2[nH]c(N)c(C(=O)NCCc3c[nH]c4ccccc34)c2-c2ccc(Br)cc2)cc1 | 21µM* | ? | · | ? | ? | -22
O=C(Nc1ccc(OCc2ccccc2)cc1)c1cccs1 | ? | ? | -20% | -27% | -21% | -11
Cc1nn(C)c(NC(=O)c2ccccc2Cl)c1Cl | 4% | -2% | 5% | 5% | 12% | -14
O=C(C1CCN(S(=O)(=O)c2cccnc2)CC1)N1CCCCC1 | -8% | -16% | -3% | -3% | 6% | 21
CCc1nn2cc(C(=O)c3cc(Cl)ccc3O)cnc2c1-c1ccc(F)cc1 | ? | ? | 1% | ? | ? | -77*
C=C(C)COc1ccc(-c2[nH]ncc2-c2ccc(OC)cc2)c(O)c1 | ? | ? | 20% | -15% | -10% | -7
Cc1ccc(C)c(-c2cc(C(=O)NNC(=S)NCC(C)C)c3ccccc3n2)c1 | -20% | 2% | 1% | -4% | 2% | 13
O=C(Cn1c(=O)n(-c2ccccc2)c(=O)c2c3c(sc21)CCC3)c1ccc(Br)cc1 | ? | -20% | · | · | · | ·
COc1c(-c2coc3cc4c(cc3c2=O)CC(O)C(C)(C)O4)ccc2c1C=CC(C)(C)O2 (configuration not stated) | 0.021µM* | 0.046µM* | · | · | · | ·
